Laboratory results taken from the supplement of paper PMC6555819.

Experiments:
Assay in all cases: PBM binding z-score (relative to random genomic background probes); higher = stronger binding; sequences stand for … in GC…GCGATTGACAGCGTAGAATGAAGG
[1] = test system: FXR:RXRa (NR concentration 270 nM, RXRa partner concentration 90 nM)
How it was run: (§1)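 For binding z-scores, the reference was random background probes on custom Agilent 4×180K protein-binding microarrays. These arrays were incubated 1 h with ligand-free nuclear receptor dimers in PBS pH 7.4, 2% milk, 0.02% Triton X-100, 1 mM DTT, 0.2 mg/mL BSA and 0.4 mg/ml salmon testes DNA. Fluorescence was scanned after antibody detection of each partner (one per run) and regression-normalized.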

[2] = test system: LXRa:RXRa (NR concentration 270 nM, RXRa partner concentration 90 nM)
How it was run: as §1

[3] = test system: LXRa homodimer (NR concentration 270 nM)
How it was run: as §1

[4] = test system: LXRb:RXRa (NR concentration 270 nM, RXRa partner concentration 90 nM)
How it was run: as §1

[5] = test system: LXRb homodimer (NR concentration 270 nM)
How it was run: as §1

[6] = test system: PPARa:RXRa (NR concentration 270 nM, RXRa partner concentration 90 nM)
How it was run: as §1

[7] = test system: PPARg:RXRa (NR concentration 180 nM, RXRa partner concentration 90 nM)
How it was run: as §1

[8] = test system: PPARg:RXRa 270nM:90nM, anti-RXR (NR concentration 270 nM, RXRa partner concentration 90 nM)
How it was run: as §1

[9] = test system: PPARg:RXRa 30nM:10nM, anti-RXR (NR concentration 30 nM, RXRa partner concentration 10 nM)
How it was run: as §1

[10] = test system: PPARg:RXRa 90nM:30nM, anti-RXR (NR concentration 90 nM, RXRa partner concentration 30 nM)
How it was run: as §1

[11] = test system: PPARg:RXRa DBDmut IVT, anti-RXR (DBD mutation: RXRa K156A/R161A, NR concentration 270 nM, RXRa partner concentration 90 nM)
How it was run: as §1

[12] = test system: PPARg:RXRa IVT, anti-PPARg (NR concentration 270 nM, RXRa partner concentration 90 nM)
How it was run: as §1

[13] = test system: PPARg DBDmut:RXRa IVT, anti-PPARg (DBD mutation: PPARg1 K132A/R137A, NR concentration 270 nM, RXRa partner concentration 90 nM)
How it was run: as §1

[14] = test system: PPARg DBDmut IVT, anti-PPARg (DBD mutation: PPARg1 K132A/R137A, NR concentration 270 nM)
How it was run: as §1

[15] = test system: PPARg homodimer (NR concentration 180 nM)
How it was run: as §1

[16] = test system: PXR:RXRa (NR concentration 270 nM, RXRa partner concentration 90 nM)
How it was run: as §1

[17] = test system: PXR homodimer (NR concentration 270 nM)
How it was run: as §1

[18] = test system: RARa:RXR (NR concentration 270 nM, RXRa partner concentration 90 nM)
How it was run: as §1

[19] = test system: RARa homodimer (NR concentration 270 nM)
How it was run: as §1

[20] = test system: RARb:RXRa (NR concentration 270 nM, RXRa partner concentration 90 nM)
How it was run: as §1

Sequence	PBM binding z-score [1]	PBM binding z-score [2]	PBM binding z-score [3]	PBM binding z-score [4]	PBM binding z-score [5]	PBM binding z-score [6]	PBM binding z-score [7]	PBM binding z-score [8]	PBM binding z-score [9]	PBM binding z-score [10]	PBM binding z-score [11]	PBM binding z-score [12]	PBM binding z-score [13]	PBM binding z-score [14]	PBM binding z-score [15]	PBM binding z-score [16]	PBM binding z-score [17]	PBM binding z-score [18]	PBM binding z-score [19]	PBM binding z-score [20]
CGTCCACGGTCAAGGTCAGTGAAAGAGACTCGAA	2.73	1.71	-0.21	1.6	-0.801	2.61	0.677	1.15	-0.28	0.438	0.397	1.53	-0.802	-1.07	1.28	1.69	0.177	2.2	0.0153	4.28
CCTTACGGGTCAAGGTTATAGCACGGGTGGTACG	5.23	3.73	0.318	2.98	0.019	5.02	4.65	4.69	2.06	3.64	1.93	3.57	0.0487	-0.257	1.58	3.2	0.367	4.01	0.705	4.13
ATCTCTAGGTAAAGTTCAGTGATAGATCGATAGA	1.49	1.95	1.88	1.14	1.34	2.39	3.59	4.16	2.3	3.88	2.28	2.44	1.4	1.48	1.9	1.92	1.96	1.35	1.69	2.71
TCAGCTAGGTCAACGATGGTCAGCTAATCTGCTA	3.13	2.34	-0.215	1.41	-0.491	3.2	2.64	2.95	2.5	2.66	4.15	4.22	-0.361	-0.524	1.38	1.42	-0.591	1.96	-0.477	4.05
CCAGTCAGGTGAAAGGTAACTCAGTCTGGTACGC	0.669	0.466	-0.287	0.541	-0.583	3.61	6.45	6.44	5.15	7.56	3.47	3.78	-0.52	-0.877	1.17	0.577	-0.2	1.58	0.202	1.55
CCTAGTTGGTCACGAGGTCACACACCGGATATGA	4.38	3.84	2.36	3.94	0.56	5	5.28	4.91	2.28	3.65	3.54	5.42	0.987	1.28	2.99	4.79	1.97	4.87	1.29	4.14
ACTACTTGGTCAGCTGAGGTCACACACAATTCGG	3.83	3.9	3.15	3.97	1.27	3.76	2.24	2.68	0.841	1.7	2.16	2.81	0.583	1.36	4.02	5.72	1.85	4.92	0.831	3.59
TCTTGTAGATCAACAGGAGGTTAAAAAAGATCGA	0.243	2	0.321	1.34	-0.17	1.54	0.116	1.59	2.66	2.31	1.2	0.996	0.773	1.21	-0.0647	0.969	-0.197	0.92	0.296	0.47
CCGACTGGGCCAAAAAGGTCATTGATGCCGATAA	3.41	4.25	2.8	3.93	-0.421	4.53	2.35	3.47	0.713	2.22	1.65	2.62	-1.21	-1.08	2.17	4.5	1.95	4.92	0.897	3.9
TAGCCTAGGTCATCGGGCCAGTATAGTACGCATC	4.52	3.33	0.51	2.29	0.0366	3.91	3.13	3.04	0.482	2.16	1.44	3.19	0.181	-0.303	1.03	1.81	-0.265	2.58	-0.0244	3.9
ACTTACGGGTCAACGAGCTTATAGCACGCGTATA	6.23	3.9	0.0459	3.55	0.744	5.49	4.76	5.05	1.71	3.6	3.07	3.31	0.724	0.908	1.42	3.19	-0.152	4.16	0.825	4
GCATATACGTAATACAAGGTGAAAGTCCGATTGT	0.409	0.28	0.383	0.441	0.0307	0.855	0.906	0.499	0.287	0.554	-0.0308	0.718	0.51	1.15	0.296	0.381	0.191	0.815	0.672	0.666
CCTCGGAGGACAACAGGTGGTCAGAGCTGCCAGA	-0.329	-0.519	-0.443	-0.782	-1.09	-0.623	-0.311	-0.79	-1.45	-1.37	-0.455	-0.616	-2.74	-2.26	-0.317	-0.667	-0.589	-0.583	-0.066	1.04
